# Results as given in ChEMBL document CHEMBL1961873, “Compounds: GSK PKIS; Assays: Nanosyn kinase panel” (2012).
# Columns and labels:
# [1] = target: Sphingosine kinase 1 (Homo sapiens) (UniProt Q9NYA1); details: at 1 µM;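 note: mean SPHK1 inhibition value reported from the GSK PKIS kinase panel screen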
# [2] = target: T1, Sphingosine kinase 2 (Homo sapiens) (UniProt Q9NRA0); details: at 0.1 µM
# T1 sequence (whole entry): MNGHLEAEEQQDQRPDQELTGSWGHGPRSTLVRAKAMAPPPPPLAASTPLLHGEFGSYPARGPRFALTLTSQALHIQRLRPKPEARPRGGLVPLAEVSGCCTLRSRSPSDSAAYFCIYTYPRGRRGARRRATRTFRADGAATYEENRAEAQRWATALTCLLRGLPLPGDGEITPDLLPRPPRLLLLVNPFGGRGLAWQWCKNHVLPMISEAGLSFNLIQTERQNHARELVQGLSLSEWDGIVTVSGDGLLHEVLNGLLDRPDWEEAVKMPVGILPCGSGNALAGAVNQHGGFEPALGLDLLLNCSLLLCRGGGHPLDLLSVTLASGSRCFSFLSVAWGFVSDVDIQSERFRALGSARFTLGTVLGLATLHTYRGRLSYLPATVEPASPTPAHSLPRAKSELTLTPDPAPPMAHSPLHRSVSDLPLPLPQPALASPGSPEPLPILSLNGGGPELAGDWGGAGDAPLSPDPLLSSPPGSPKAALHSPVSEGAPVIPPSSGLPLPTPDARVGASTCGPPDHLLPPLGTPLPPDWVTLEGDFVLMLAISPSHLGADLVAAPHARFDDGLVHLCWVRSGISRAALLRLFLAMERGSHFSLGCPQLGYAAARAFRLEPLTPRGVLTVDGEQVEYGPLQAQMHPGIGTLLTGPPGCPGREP
# [3] = target: T1, Sphingosine kinase 2 (Homo sapiens); details: at 1 µM
# [4] = target: Casein kinase II subunit alpha (Homo sapiens) (UniProt P68400); details: at 0.1 µM
# [5] = target: Casein kinase II subunit alpha (Homo sapiens) (UniProt P68400); details: at 1 µM
# [6] = target: T2, Inhibitor of nuclear factor kappa-B kinase subunit alpha (Homo sapiens) (UniProt O15111); details: at 0.1 µM
# T2 sequence (whole entry): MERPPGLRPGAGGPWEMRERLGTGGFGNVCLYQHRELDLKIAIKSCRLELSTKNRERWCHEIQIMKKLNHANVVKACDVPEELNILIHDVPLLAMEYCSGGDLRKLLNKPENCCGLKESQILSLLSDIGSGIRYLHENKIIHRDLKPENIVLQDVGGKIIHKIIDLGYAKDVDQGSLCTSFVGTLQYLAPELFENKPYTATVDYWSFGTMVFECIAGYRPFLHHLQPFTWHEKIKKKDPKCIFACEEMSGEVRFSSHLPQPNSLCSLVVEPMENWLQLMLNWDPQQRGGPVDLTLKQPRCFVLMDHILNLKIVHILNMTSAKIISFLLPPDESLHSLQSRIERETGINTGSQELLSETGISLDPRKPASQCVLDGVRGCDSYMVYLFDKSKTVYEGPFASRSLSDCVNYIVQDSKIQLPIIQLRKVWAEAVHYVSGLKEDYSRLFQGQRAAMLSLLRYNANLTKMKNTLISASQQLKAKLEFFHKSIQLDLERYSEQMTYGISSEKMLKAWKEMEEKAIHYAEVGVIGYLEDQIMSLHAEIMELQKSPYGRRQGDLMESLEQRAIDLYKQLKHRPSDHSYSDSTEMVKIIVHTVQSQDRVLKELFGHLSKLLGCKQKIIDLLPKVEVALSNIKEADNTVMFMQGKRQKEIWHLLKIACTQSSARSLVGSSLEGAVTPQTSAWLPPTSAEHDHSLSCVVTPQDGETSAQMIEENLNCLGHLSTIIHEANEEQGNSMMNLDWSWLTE
# [7] = target: T2, Inhibitor of nuclear factor kappa-B kinase subunit alpha (Homo sapiens); details: at 1 µM
# [8] = target: T3, Inhibitor of nuclear factor kappa-B kinase subunit beta (Homo sapiens) (UniProt O14920); details: at 0.1 µM
# T3 sequence (whole entry): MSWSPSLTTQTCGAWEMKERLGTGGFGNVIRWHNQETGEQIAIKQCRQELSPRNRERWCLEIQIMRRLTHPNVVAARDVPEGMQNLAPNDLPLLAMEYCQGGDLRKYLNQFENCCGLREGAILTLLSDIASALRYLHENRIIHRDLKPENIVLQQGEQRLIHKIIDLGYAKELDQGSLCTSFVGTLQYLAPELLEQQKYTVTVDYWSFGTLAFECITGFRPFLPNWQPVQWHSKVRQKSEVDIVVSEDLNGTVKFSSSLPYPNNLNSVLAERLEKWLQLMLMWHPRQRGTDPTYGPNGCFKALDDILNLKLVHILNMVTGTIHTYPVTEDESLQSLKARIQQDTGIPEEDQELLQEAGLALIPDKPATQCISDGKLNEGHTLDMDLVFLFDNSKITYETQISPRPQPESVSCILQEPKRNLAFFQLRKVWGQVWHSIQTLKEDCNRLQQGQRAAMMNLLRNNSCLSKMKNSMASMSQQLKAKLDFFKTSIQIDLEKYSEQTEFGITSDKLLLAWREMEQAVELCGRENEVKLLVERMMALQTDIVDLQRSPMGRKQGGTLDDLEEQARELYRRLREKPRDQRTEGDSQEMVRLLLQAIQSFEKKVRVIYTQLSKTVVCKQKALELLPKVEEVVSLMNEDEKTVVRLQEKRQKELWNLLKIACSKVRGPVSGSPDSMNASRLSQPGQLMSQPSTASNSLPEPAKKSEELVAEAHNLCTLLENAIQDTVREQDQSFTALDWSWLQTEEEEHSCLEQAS
# [9] = target: T3, Inhibitor of nuclear factor kappa-B kinase subunit beta (Homo sapiens); details: at 1 µM
# [10] = target: T4, Inhibitor of nuclear factor kappa-B kinase subunit epsilon (Homo sapiens) (UniProt Q14164); details: at 0.1 µM;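 note: mean inhibition of IKKε reported, from the GSK PKIS dataset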
# T4 sequence (whole entry): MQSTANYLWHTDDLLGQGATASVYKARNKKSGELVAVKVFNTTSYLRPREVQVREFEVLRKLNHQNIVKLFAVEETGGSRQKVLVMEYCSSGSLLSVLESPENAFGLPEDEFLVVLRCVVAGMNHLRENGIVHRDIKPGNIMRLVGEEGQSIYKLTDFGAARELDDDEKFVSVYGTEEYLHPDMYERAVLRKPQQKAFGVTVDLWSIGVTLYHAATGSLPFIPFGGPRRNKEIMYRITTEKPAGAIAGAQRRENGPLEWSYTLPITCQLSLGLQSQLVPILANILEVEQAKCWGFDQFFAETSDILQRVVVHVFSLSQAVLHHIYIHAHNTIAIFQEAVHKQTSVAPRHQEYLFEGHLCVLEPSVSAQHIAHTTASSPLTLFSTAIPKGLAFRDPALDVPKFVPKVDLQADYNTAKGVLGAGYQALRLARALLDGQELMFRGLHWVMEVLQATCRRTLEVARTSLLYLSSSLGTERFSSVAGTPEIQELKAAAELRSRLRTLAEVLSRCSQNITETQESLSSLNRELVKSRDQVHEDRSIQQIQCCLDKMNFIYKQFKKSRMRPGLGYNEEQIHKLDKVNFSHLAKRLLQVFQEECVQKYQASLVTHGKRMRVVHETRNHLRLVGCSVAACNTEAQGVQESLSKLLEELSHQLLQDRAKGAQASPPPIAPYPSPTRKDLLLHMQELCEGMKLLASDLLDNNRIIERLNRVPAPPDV
# Sequence of Casein kinase II subunit alpha (Homo sapiens) (P68400 whole entry, looked up): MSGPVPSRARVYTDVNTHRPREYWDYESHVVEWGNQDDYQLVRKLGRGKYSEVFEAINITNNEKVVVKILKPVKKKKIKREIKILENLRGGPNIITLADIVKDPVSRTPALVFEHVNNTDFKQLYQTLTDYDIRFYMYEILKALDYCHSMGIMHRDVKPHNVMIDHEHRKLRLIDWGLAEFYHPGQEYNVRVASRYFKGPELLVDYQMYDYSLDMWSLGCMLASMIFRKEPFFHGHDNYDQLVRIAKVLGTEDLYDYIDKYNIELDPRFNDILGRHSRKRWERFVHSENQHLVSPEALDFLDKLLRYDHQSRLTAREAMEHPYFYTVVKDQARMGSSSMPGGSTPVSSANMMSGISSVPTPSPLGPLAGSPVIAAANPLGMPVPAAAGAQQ
# Sequence of Sphingosine kinase 1 (Homo sapiens) (Q9NYA1 whole entry): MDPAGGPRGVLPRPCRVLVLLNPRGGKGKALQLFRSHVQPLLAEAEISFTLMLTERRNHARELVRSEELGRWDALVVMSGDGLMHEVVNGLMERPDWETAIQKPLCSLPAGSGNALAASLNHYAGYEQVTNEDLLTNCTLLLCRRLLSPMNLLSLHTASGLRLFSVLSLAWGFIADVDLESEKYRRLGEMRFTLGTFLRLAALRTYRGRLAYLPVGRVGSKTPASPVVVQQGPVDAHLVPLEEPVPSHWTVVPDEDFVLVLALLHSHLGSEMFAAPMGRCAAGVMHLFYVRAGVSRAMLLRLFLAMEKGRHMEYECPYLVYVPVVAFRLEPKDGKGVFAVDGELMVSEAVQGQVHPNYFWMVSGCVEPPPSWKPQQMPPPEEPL
compound,measurement,setting,value
COc1cccc(-n2cnc3c(N/N=C/c4ccncc4)ncnc32)c1,inhibition,[1],0.02%
same,inhibition,[2],0.58%
same,inhibition,[3],-0.25%
same,inhibition,[4],0.97%
same,inhibition,[5],10.8%
same,inhibition,[6],0.84%
same,inhibition,[7],-1.74%
same,inhibition,[8],1.12%
same,inhibition,[9],3.32%
same,inhibition,[10],3.81%
